The values below come from the supplement of paper PMC4894684.

Molecules are shown by their SMILES. Several values for one entry are separate records, joined by “and”; a condition that tells them apart may be missing. Equal values may be shown once. Where a name gives a salt, the structure may show the parent alone. ± gives the standard deviation of the averaged measurements.

The assay concerns Toxoplasma gondii RH (in HFF). As to the kind of experiment: parasite growth relative to the screen mean (all compounds = 100%); higher = less inhibition of parasite growth. Particulars: 5 µM; 72 h; oxygen 21 %. Summed up:
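Library compounds, held as 10 mM DMSO stocks, were pinned to 5 µM final onto confluent human foreskin fibroblasts in 96-well plates. The cells were infected within 2 h with RH β-Gal–GFP Toxoplasma (MOI 1:5), grown 72 h at 21% O2, and assayed for parasite number by CPRG β-Gal using in-plate standard curves. Growth is reported relative to the screen mean, in which all compounds = 100%, averaged over two screens, and CellTiter-Blue checked uninfected host-cell viability.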
The compound `CC(=O)N[C@@H](CC(=O)N[C@@H](CCC(=O)O)C(=O)O)C(=O)O` [Spaglumic acid] showed a parasite growth of 131 ± 6.6%.
Consider `CCCC1O[C@@H]2C[C@H]3[C@@H]4CCC5=CC(=O)C=C[C@]5(C)[C@H]4[C@@H](O)C[C@]3(C)[C@]2(C(=O)CO)O1` (some centres undefined) [Budesonide], for which the parasite growth was found to be 138 ± 12%.
In the case of `CC(C)(C)c1ccc(S(=O)(=O)/C=C/C#N)cc1` it was 127 ± 30%.
In the case of `CCCCC1CCC(c2nc(-c3ccncc3)no2)CC1` (centres undefined) it was 81.9 ± 14%.
In the case of `CC1(C)NC(=O)N(c2ccc([N+](=O)[O-])c(C(F)(F)F)c2)C1=O` [Nilutamide], the parasite growth stood at 150 ± 36%.
`Cc1nc2c(O)cccc2c(=O)[nH]1` yielded a parasite growth of 122 ± 24%.
`CC1C(=O)OC2C(O)C34C5CC(C(C)(C)C)C36C(OC(=O)C6O)OC4(C(=O)O5)C12O` (centres undefined) [Ginkgolide B]: the parasite growth was 82.1 ± 27%.
The value for `N#C/C(=C\c1ccc(O)c(O)c1)C(=O)NCCCc1ccccc1` was 154 ± 16%; that for `O=C1CCC(N2C(=O)c3ccccc3C2=O)C(=O)N1` (centres undefined) [Thalidomide] was 151 ± 46%; that for `CN1CCc2cc(Cl)c(O)cc2[C@@H](c2ccccc2)C1` was 120 ± 46%.
On to `CNC(=O)[C@H]1O[C@@H](n2cnc3c(NCc4cccc(I)c4)nc(Cl)nc32)[C@H](O)[C@@H]1O`, for which the parasite growth came out at 120 ± 28%.
For `CCOCC(O)COc1ccc(NC(=O)CC[S+](C)C)cc1` (centres undefined) [Suplatast tosylate], the parasite growth came out at 75 ± 16%.
The value for `CC(=O)O[C@@H]1C[C@H]2C(C)(C)C(=O)C=C[C@]2(C)[C@H]2CC[C@@]3(C)[C@H](c4ccoc4)OC(=O)[C@H]4O[C@]43[C@@]21C` [Gedunin] was 62.3 ± 9.6%; that for `CC(Cc1ccc(O)c(O)c1)(NN)C(=O)O` [(S)-(-)-Carbidopa] was 147 ± 34%; that for `CC12CC3CC(C)(C1)CC(N)(C3)C2` [Memantine hydrochloride] was 123 ± 4.8%.
Regarding `N[C@H](C(=O)O)c1cc(O)cc(O)c1`, the parasite growth came to 119 ± 4.9%.
The value for `COC(=O)[C@@H]1[C@H]2C[C@H]3c4[nH]c5ccccc5c4CCN3C[C@@H]2CC[C@@H]1O` [Yohimbine hydrochloride] was 184 ± 33%; that for `CC1=C(/C=C/C(=C/C=C/C(C)=C/C(=O)O)c2ccc(C)cc2)C(C)(C)CCC1` was 94.1 ± 23%.
Take `Nc1ncnc2c1nc(Br)n2[C@@H]1O[C@@H]2COP(=O)(O)O[C@H]2[C@H]1O` [8-Bromo-cAMP, sodium salt]: the parasite growth is 125 ± 25%.
For `CCCOc1ccccc1-c1nc2[nH]nnc2c(=O)[nH]1` [Zaprinast], the parasite growth came to 98.3 ± 14%.
The value for `Cc1oncc1C(=O)Nc1ccc(C(F)(F)F)cc1` [Leflunomide] was 106 ± 61%; that for `CC(C)C[C@H](NC(=O)[C@@H](O)[C@H](N)Cc1ccccc1)C(=O)O` [Bestatin] was 136 ± 6.9%.
`CC[N+](C)(CC)CC(=O)Nc1c(C)cccc1C` [N-Methyllidocaine iodide] yielded a parasite growth of 119 ± 24%.
The value for `O=C(O)C=C1CCCc2ccccc2C1O` (centres undefined) was 112 ± 16%; that for `COc1cc2ncnc(Nc3ccc(F)c(Cl)c3)c2cc1OCCCN1CCOCC1` [Iressa] was 99 ± 20%.
`Clc1cccc(Cl)c1NC1=NCCN1` [Clonidine hydrochloride] yielded a parasite growth of 153 ± 28%.
The value for `N=C(N)SCCc1ccc(OCc2ccc([N+](=O)[O-])cc2)cc1` [KB-R7943 mesylate] was below 0%.
With `N[C@@H](Cn1ccc(=O)n(Cc2ccccc2C(=O)O)c1=O)C(=O)O`, the parasite growth is 108% and 93.5%.
The compound `CC(CCc1ccc(O)cc1)NCCc1ccc(O)c(O)c1` (centres undefined) [Dobutamine hydrochloride] showed a parasite growth of 176 ± 7.3%.
In turn, `O=C1CCc2c(ccc3ccccc23)O1` [Splitomicin] yielded a parasite growth of 149 ± 2.2%.
The value for `CNCCCCOc1ccccc1Cc1ccccc1` [Bifemelane hydrochloride] was 43.6 ± 3.2%; that for `CN(C)CCCSC(=N)N` [Dimaprit dihydrochloride] was 73.36 ± 0.62%.
The value for `CCCCc1nn(-c2ccccc2C(F)(F)F)c(=O)n1Cc1ccc(-c2ccccc2S(=O)(=O)NC(=O)c2sccc2C)cc1` was 137 ± 20%; that for `COc1ccc(C(=O)Nc2sc3c(c2C(N)=O)CCCC3)cc1OC` was 112 ± 5.8%.
For the compound `CCC(=O)NC1CCc2cccc(OC)c2C1` (centres undefined), the parasite growth was found to be 84.3 ± 9.1%.
Consider `N#C/C(=C(/N)Sc1ccc(N)cc1)c1ccccc1C(F)(F)F`, for which the parasite growth was 113 ± 29%.
For the compound `O=[N+]([O-])c1cc(Cl)ccc1S(=O)(=O)N1CCN(Cc2ccccc2)CC1`, the parasite growth is 130 ± 24%.
In the case of `CCCc1c(OCCCOc2ccc(OCC(=O)O)cc2)ccc(C(C)=O)c1O` it was 135 ± 1.4%; in that of `Cc1cccc(CCN2CCC(C(=O)c3ccc(NS(C)(=O)=O)cc3)CC2)n1` [E-4031 dihydrochloride], 150 ± 13%.
